# Source: PubChem (The Scripps Research Institute Molecular Screening Center)
# TEAD-YAP block – TEAD-YAP interaction inhibition, primary screen, TEAD-YAP interaction inhibitor project, luminescence, HEK-TIYL cells; TEAD-Gal4/YAP UAS-luciferase luminescence; 1.4% of 640,000 active; inhibition, % at 9.12 µM; in the data active means inhibition above about 32%;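 further: 0% = median of test compound wells and 100% = reference inhibitor wells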
# GPR151 ag – activators of human GPR151, primary screen, cell-based, PathHunter beta-arrestin, luminescence; G-protein coupled receptor 151 (Homo sapiens), Q8TDV0; PathHunter beta-arrestin GPR151 cells; activation, % at 11.2 µM; 1% of 650,000 active; in the data active means activation above about 4.9%;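 further: 0% = median of compound wells and 100% = cells with positive control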
# FBW7 activator – FBW7 E3 ligase activators, primary screen, biochemical, AlphaScreen, human. F-box/WD repeat-containing protein 7 (Homo sapiens), Q969H0. AlphaScreen FBW7–phospho-cyclin E peptide binding, activator screen. normalized activity (activation), % at 26.1 µM. 0.13% of 650,000 active. AID 1259310, 2017; in the data active means normalized activity above about 1.9%;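 further: purified mutant Fbw7 with reduced substrate affinity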
# MITF primary – MITF inhibitors, primary screen, biochemical, AlphaScreen, human; inhibition, % at 2.6 µM; Microphthalmia-associated transcription factor (Homo sapiens), O75030; AlphaScreen MITF homodimerization, bead proximity signal; 0.91% of 650,000 active; in the data active means inhibition above about 50%;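 further: 0% = vehicle wells with protein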
# GPR151 confirm – GPR151 activators, triplicate retest, confirmation, cell-based, PathHunter beta-arrestin, luminescence. shares compounds with GPR151 ag. GPR151 PathHunter beta-arrestin cells, 90 min; % of EA-reagent control over plate median. activation, % at 11.2 µM. 6,700 tested, under 10 active. AID 1508609, 2020;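 active means mean percent activation across replicates above the confirmation screen cutoff of 4.91%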
# GPR119 ag – GPR119 activators in beta-arrestin cells, counter-screen for GPR151 activator project, cell-based, PathHunter beta-arrestin, luminescence, triplicate; 0.3% of 6,700 active; activation, % at 11.2 µM; 90 min; 0 = compound-well median, 100 = enzyme-acceptor control; shares compounds with GPR151 ag;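 active means mean percent activation in the counterscreen above 29.09%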;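 further: counterscreen on off-target GPR119 to flag nonselective hits from the GPR151 activator screen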
# Target sequence (Q8TDV5 whole entry, looked up): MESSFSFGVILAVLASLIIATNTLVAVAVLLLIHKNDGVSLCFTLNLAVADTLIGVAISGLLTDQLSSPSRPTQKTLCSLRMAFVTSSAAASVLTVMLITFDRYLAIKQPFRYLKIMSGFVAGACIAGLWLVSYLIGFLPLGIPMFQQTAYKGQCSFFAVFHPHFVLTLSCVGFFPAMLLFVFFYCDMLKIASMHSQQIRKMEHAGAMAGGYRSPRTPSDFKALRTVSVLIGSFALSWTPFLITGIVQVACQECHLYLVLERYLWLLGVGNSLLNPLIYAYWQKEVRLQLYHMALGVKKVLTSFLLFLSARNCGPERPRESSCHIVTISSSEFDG
# * hit, by the source's call; · = no result given; ! = a repeat was not active. This is a sample that favours compounds with a hit; in the whole collection about 3.5% have one here.
SMILES,TEAD-YAP block,GPR151 ag,FBW7 activator,MITF primary,GPR151 confirm,GPR119 ag
CCOc1ccc(NC(=O)CCC(C(=O)O)C(C)C)cc1 (stereo unspecified),-32.3,-2.6,0.6,10.4,·,·
CN(CCc1ccccn1)Cc1ccc(Br)cc1,2.5,-0.7,-0.1,22.7,·,·
CC(=O)N/C(=C\c1ccccc1)C(=O)NC(C)(C)C,4.3,5.6*,0.2,-4.2,-0.3,-9.7
Cc1occc1C(=O)N/N=C/C1CCCCC1,-45.9,-5.5,-0.1,-10.1,·,·
COc1ccc(S(=O)(=O)N(CC(=O)NCC2CCCO2)c2ccc(C)cc2)cc1OC (stereo unspecified),-9.8,-0.7,0.0,-1.7,·,·
O=C(Oc1ccc(N2C(=O)C3C4CCC(C4)C3C2=O)cc1)c1ccc(Br)cc1 (stereo unspecified),-7.3,-1.1,-0.1,-13.8,·,·
Cc1nnc(SCC(=O)N2CCc3ccccc3C2)[nH]c1=O,-10.0,10.4*,-0.1,-13.8,-0.1,7.6
Cc1cccc(CNC2CCN(c3ccc(C(=O)N4CCCC(O)C4)cc3)CC2)n1 (stereo unspecified),-8.3,6.7*,-0.1,6.4,0.1,-0.2
O=C(NCCCN1CCCCCC1)C(c1ccccc1)C1CCCCC1 (stereo unspecified),·,5.3*,-0.2,-8.8,-0.2,0.8
CCC(C)CC(=O)N1CCc2nnc(CNC(=O)CCc3cccnc3)n2CC1 (stereo unspecified),4.0,9.0*,0.1,6.4,-0.1,-6.5
CCOc1ccc(N(CCC#N)S(=O)(=O)c2ccc(Cl)cc2)cc1,2.0,0.3,0.2,11.5,·,·
CC(C)c1ccc(C(NC(=O)C2CCCCC2)c2ccc3cccnc3c2O)cc1 (stereo unspecified),19.3,1.5,0.9,4.5,·,·
c1cncc(CNc2ccn3ncc(-c4cccc5ccccc45)c3n2)c1,-8.3,0.2,0.1,8.3,·,·
CC(=O)c1ccc(NS(=O)(=O)c2cc(C(=O)Nc3ccccc3C(=O)O)ccc2C)cc1,7.9,0.0,-0.3,-10.4,·,·
CC(C)=C/C(C)=N/Nc1ccc(S(N)(=O)=O)cc1[N+](=O)[O-],4.2,4.9*,-0.3,-2.8,-0.7,-8.7
O=C(N/N=C/c1ccccn1)c1ccccn1,-31.9,-3.1,-2.1,48.1,·,·
CNC(=O)c1ncccc1Nc1cc(Nc2ccc(N3CCOCC3)cc2OC)ncc1C(F)(F)F,-11.8,0.1,-0.2,4.4,·,·
O=C(Nc1ccccc1Br)/C(=C/c1ccc([N+](=O)[O-])cc1)NC(=O)c1ccccc1,3.6,0.8,-0.1,-3.5,·,·
COc1ccc(-c2nc3c(c4c2C[C@H](c2ccccc2)OC4)CN(C(=O)N[C@@H](C)C(=O)OC(C)C)CC3)c(C)c1,·,6.2*,0.1,-12.2,-0.2,3.3
COc1ccc(C(=O)Nc2nnc(C(C)(C)C)s2)cc1[N+](=O)[O-],-12.7,7.3*,0.0,-6.0,-1.7,-18.0
COc1cc(Nc2nc(NCc3cccnc3)nc3c2ncn3CCN2CCCC2=O)cc(OC)c1OC,-3.7,5.0*,0.0,-3.6,-0.5,-7.1
O=C(Oc1ccc(OC(=O)c2ccncc2)cc1)c1ccncc1,-7.7,10.2*,-0.1,8.9,-1.3,-14.7
Cc1ccc(OCC(=O)N=C2N=C3N=CC=CN3Cc3ccccc32)cc1,10.3,-0.2,-0.1,-17.3,·,·
O=C1CCC(N2CCCC2)CCN1Cc1ccccc1Cl (stereo unspecified),0.3,-0.2,-0.1,-0.4,·,·
Cn1nc([N+](=O)[O-])c2c(-c3nc4ccccc4o3)c(N)n(CCc3ccccc3)c2c1=O,8.6,0.6,0.2,17.7,·,·
SMILES,TEAD-YAP block,GPR151 ag,FBW7 activator,MITF primary,GPR151 confirm,GPR119 ag
O=c1cc(N2CCOCC2)oc2c(-c3ccccc3)cccc12,-6.7,5.4*!,0.1,4.6,-0.3,-5.8
Oc1cccc(Nc2nc(NCc3ccco3)c3ccccc3n2)c1,10.7,0.6,-0.3,15.2,·,·
CCn1ncc(CN2CCN(CCCc3ccccc3)C(CCO)C2)c1C (stereo unspecified),6.4,-1.6,0.1,7.9,·,·
O=S(=O)(NCc1ccncc1)c1ccc(I)cc1,39.8*,9.7*,0.1,-7.0,0.9,10.9
O=C(Cn1ncc2ccccc2c1=O)NNC(=S)NC1CC2CCC1C2 (stereo unspecified),5.3,10.3*,0.6,4.9,0.1,8.3
O=C(O)/C=C/c1ccc(O)c(O)c1,-5.1,-0.4,0.0,45.5,·,·
Cc1nc2cc(C(=O)OCC(=O)Nc3ccc(C#N)cc3)ccc2n1-c1ccccc1,-0.8,-1.0,-0.1,4.4,·,·
CCc1ccc(N(C(=O)c2csnn2)C(C(=O)NC(C)(C)CC)c2ccncc2)cc1 (stereo unspecified),-8.4,21.9*,-0.1,9.7,0.0,7.9
COc1cc(C2NC(=O)c3c(sc4c3CCCC4)N2)ccc1O (stereo unspecified),-1.2,-2.3,-0.2,17.9,·,·
CCOc1ccc(Oc2c(C)oc3cc(OCC(=O)OC)ccc3c2=O)cc1,16.1,2.2,0.0,8.4,·,·
NC(=O)NC(=O)COC(=O)c1oc2ccccc2c1COc1ccccc1,4.5,0.0,0.1,-4.2,·,·
CCOc1ccc(S(=O)(=O)N(CC(=O)NCCSc2ccccc2)c2ccccc2)cc1,7.2,5.7*,-0.1,2.8,1.9,20.8
COc1ccc2c(CNCc3cccc(Br)c3)c(C(=O)O)n(C)c2c1,2.4,-1.3,-0.2,-1.4,·,·
COC(=O)[C@@H]1CCCN1C1CCC(=O)N(CCC(C)C)CC1 (stereo partly specified),17.0,-1.9,0.3,16.0,·,·
O=C1N[C@@H](Cc2c[nH]c3ccccc23)C(=O)N2CCN(C(=O)Oc3ccc(F)cc3)C[C@H]12,-10.9,14.2*,0.1,-18.0,0.3,26.2
CC(C)CNC(=O)Cn1nnc2ccccc2c1=O,-8.8,7.7*,-0.1,-2.1,0.3,2.4
Cc1ccc2c(c1)-c1c(cnn1CC(=O)NC1CC1)CO2,20.9,6.1*,0.6,6.4,-0.2,-3.2
Cc1ccnc(NS(=O)(=O)c2ccc([N+](=O)[O-])cc2)n1,-20.9,7.5*,-0.1,-2.6,-0.5,-13.2
CC1CN(c2nc3c(c(=O)[nH]2)CCN(Cc2c(O)ccc4ccccc24)C3)CC(C)O1 (stereo unspecified),4.0,5.2*,0.0,9.4,0.7,0.5
COc1cc(C2C3=C(CC(c4ccc(C)cc4)CC3=O)Nc3ccccc3N2C(=O)C(F)(F)F)cc(OC)c1OC (stereo unspecified),0.5,2.6,0.6,-1.2,·,·
COc1cc(C(=O)Nc2cc(C)c(O)cc2C)cc(OC)c1OC,4.7,6.1*,0.0,-6.0,1.1,4.2
CCCCN(C)S(=O)(=O)c1ccc(C(=O)Nc2ccc3sc(C)nc3c2)cc1,61.0*,5.2*,0.5,27.0,0.5,13.1
COc1ccc(CCN2C(=O)NC(NC(C)=O)(C(F)(F)F)C2=O)cc1OC (stereo unspecified),3.3,5.0*,0.4,12.4,-0.2,-9.1
CCOC(=O)CN1C(=O)SC(Nc2ccccc2)C1=O (stereo unspecified),2.8,7.8*,-0.2,3.0,0.3,8.1
